Results reported in the supplement of paper PMC12067926.
A number with no mark means an inactive call.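 Rule for the calls: active = growth AUC significantly below the DMSO wells by Dunnett test; inactive = the rest.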

compound: O=C(Oc1ccccc1)n1c(C(F)(F)F)nc2cc(Cl)c(Cl)cc21; experiment: relative growth (AUC of 72 h growth curve relative to DMSO control, dAUC) (ratio); higher = more growth (less inhibition), active = hit call of the paper; settings: 20 µM
Procedure: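 Environmental bacterial isolates (Iceland stream sediment and Silwood Park soil) and whole stream-sediment communities were grown in LB from a 1:100 dilution with each pesticide at 20 µM (1% DMSO). A600 was read hourly for 72 h and the area under a spline-fitted growth curve (AUC) was computed. dAUC is the mean AUC of 3 biological replicates divided by the mean AUC of the DMSO controls. Significance was tested by Dunnett's test against the DMSO control.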

Target	relative growth
Paenibacillus 1 (Paenibacillus castaneae)	0.00512 (active)
Hymenobacter 1 (Hymenobacter glaciei)	0.165 (active)
Flavobacterium 2 (Flavobacterium succinicans)	0.0416 (active)
Pseudomonas 6 (Pseudomonas sp.)	0.777
Flavobacterium 1 (Flavobacterium glaciei)	0.0789 (active)
Carnobacterium 1 (Carnobacterium gallinarum)	0.0839 (active)
Pseudomonas 3 (Pseudomonas mandelii)	0.765 (active)
Community 7	1.01
Aeromonas 3 (Aeromonas popoffii)	0.337 (active)
Pseudomonas 1 (Pseudomonas baetica)	0.741
Neobacillus 1 (Neobacillus soli)	0.826
Community 6	0.563 (active)
Aeromonas 1 (Aeromonas sp. AE235)	0.32 (active)
Serratia 1 (Serratia sp. 2015-2462-01)	0.366 (active)
Arthrobacter 3 (Arthrobacter sp.)	0.0715 (active)
Community 9	0.363 (active)

Target	relative growth
Community 8	0.787
Pseudomonas 2 (Pseudomonas vancouverensis)	0.735 (active)
Bacillus 1 (Bacillus foraminis)	0.747
Argrobacterium 1 (Agrobacterium sp.)	0.752 (active)
Pseudomonas 5 (Pseudomonas baetica)	0.765 (active)
Community 10	0.772
Community 4	0.809
Arthrobacter 2 (Arthrobacter humicola)	0.00975 (active)
Microbacterium 1 (Microbacterium arborescens)	0.785 (active)
Aeromonas 2 (Aeromonas sobria)	0.0369 (active)
Rhizobium 1 (Rhizobium herbae)	0.0292 (active)
Oryzobacter 1 (Oryzobacter terrae)	0.00822 (active)
Prolinoborus 1 (Prolinoborus fasciculus)	0.283 (active)
Pseudomonas 4 (Pseudomonas peli)	0.336 (active)
Arthrobacter 1 (Arthrobacter humicola)	0.211 (active)
Sphingomonas 2 (Sphingomonas sp.)	0.0208 (active)
